Measurements from PubChem BioAssay (NCI).
The panel holds about 83,000 compounds, 20% with a hit somewhere; the sample as a whole holds those more often.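 Single-dose data. Exposure time 48 hours. Values below 10 considered active.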 Activity calls are given as the source filed them.

Experiments:
Assay in all cases: NCI-60 one-dose screen, 48 h (100 = growth as untreated, 0 = no growth, -100 = all killed)
Conditions in all cases: 10 µM unless noted
T-47D breast = test system: T-47D breast
BT-549 breast = test system: BT-549 breast
MDA-MB-435 melanoma = test system: MDA-MB-435 melanoma
SW-620 colon = test system: SW-620 colon
MCF7 breast = test system: MCF7 breast
HCT-116 colon = test system: HCT-116 colon
HCC-2998 colon = test system: HCC-2998 colon
KM12 colon = test system: KM12 colon
MDA-MB-468 breast = test system: MDA-MB-468 breast

Measured: growth

COc1ccc(-c2cc(-c3cc(C(C)C)c(O)cc3C)nn2-c2ccc(S(N)(=O)=O)cc2)cc1
active: BT-549 breast -3.73% | MDA-MB-435 melanoma -58.2% | KM12 colon 2.28% | MDA-MB-468 breast -15.9%
inactive: T-47D breast 12.7% | SW-620 colon 28.2% | MCF7 breast 11% | HCT-116 colon 27.4% | HCC-2998 colon 45.9%

CCOC(=O)/C(F)=C/C1CC1CCc1ccc(OCC)cc1 (centres undefined)
inactive: T-47D breast 74.7% | BT-549 breast 106% | MDA-MB-435 melanoma 99% | SW-620 colon 92% | MCF7 breast 85.7% | HCT-116 colon 93.7% | HCC-2998 colon 90.5% | KM12 colon 83.9% | MDA-MB-468 breast 71.6%

COc1ccc(/C=C/c2nc3ccccc3c(=O)n2CC(=O)Nc2ccccc2)cc1
active: T-47D breast -20.4%
inactive: BT-549 breast 98.5% | MDA-MB-435 melanoma 85.2% | SW-620 colon 61.6% | MCF7 breast 54.9% | HCT-116 colon 21% | HCC-2998 colon 80.2% | KM12 colon 66.9% | MDA-MB-468 breast 55.7%

CC(C)(C)c1cc(-c2cc(-c3ccccc3)[nH]c(=O)c2C#N)cc(C(C)(C)C)c1
inactive: T-47D breast 36.4% | MDA-MB-435 melanoma 56.9% | SW-620 colon 66.1% | MCF7 breast 71.8% | HCC-2998 colon 59.8% | KM12 colon 81.3% | MDA-MB-468 breast 37.8%
active: BT-549 breast -3.78% | HCT-116 colon -35%

Cc1ccc2c(c1)nc(-c1ccccc1)n2CC(=O)N=Nc1c(O)[nH]c2ccc(Cl)cc12
active: T-47D breast -79.4% | BT-549 breast -72% | MDA-MB-435 melanoma -14.2% | SW-620 colon 0.844% | MCF7 breast -64% | HCT-116 colon -82.5% | HCC-2998 colon -71.3% | KM12 colon -56.2% | MDA-MB-468 breast -70.2%

COc1cc(/C=C/C(=O)c2ccc(S(=O)(=O)NCCNc3nc(N(C)C)nc(N4CCOCC4)n3)cc2)cc(OC)c1OC
inactive: T-47D breast 29.9%
active: BT-549 breast -73.3% | MDA-MB-435 melanoma -56% | SW-620 colon -100% | MCF7 breast -96.4% | HCT-116 colon -100% | HCC-2998 colon -100% | KM12 colon -100% | MDA-MB-468 breast -100%

O=C(N/N=C/c1ccsc1)c1[nH]c2ccc(Br)cc2c1-c1ccccc1
active: T-47D breast -21.6% | BT-549 breast -86% | MDA-MB-435 melanoma -85.3% | SW-620 colon -68% | MCF7 breast -50.9% | HCT-116 colon -71% | HCC-2998 colon -59.4% | KM12 colon -49.3% | MDA-MB-468 breast -25.6%

COc1ccc(-c2cc(-c3cc(OC)c(OC)c(OC)c3)[nH]c(=O)c2C#N)cc1
inactive: T-47D breast 34.6% | BT-549 breast 70.5% | MDA-MB-435 melanoma 73.6% | SW-620 colon 93.4% | MCF7 breast 86.2% | HCT-116 colon 34.7% | HCC-2998 colon 67.1% | KM12 colon 75.8% | MDA-MB-468 breast 79.8%

N#CC1=C(c2cccs2)Nc2c(c(-c3ccccc3)nn2-c2ccccc2)C12C(=O)Nc1ccc(Br)cc12 (centres undefined)
active: T-47D breast 1.8% | BT-549 breast -68.4% | MDA-MB-435 melanoma -40.1% | SW-620 colon -24.6% | MCF7 breast 7.23% | HCT-116 colon -52.8% | HCC-2998 colon 6.28% | KM12 colon -12.2% | MDA-MB-468 breast -31.9%

CCCn1c(NC(=O)c2cccc(C(N)=O)c2)nc2cc(CN3CCCCC3)ccc21
active: BT-549 breast -10.8% | HCT-116 colon 5.91%
inactive: T-47D breast 86.6% | MDA-MB-435 melanoma 101% | SW-620 colon 113% | MCF7 breast 71.5% | HCC-2998 colon 116% | KM12 colon 22.8% | MDA-MB-468 breast 82.5%

COc1ccc(N=Nc2c(N)nn3c(-c4ccc(OC)c(OC)c4)ccnc23)cc1
inactive: T-47D breast 62% | BT-549 breast 65.6% | MDA-MB-435 melanoma 81.9% | SW-620 colon 95.2% | MCF7 breast 84.9% | HCT-116 colon 72.5% | KM12 colon 97.9% | MDA-MB-468 breast 80.2%
active: HCC-2998 colon -35.9%

Cc1cn(-c2cc(NC(=O)c3ccc(C)c(-n4cc(-c5cnc6cccnn56)nn4)c3)cc(C(F)(F)F)c2)cn1
inactive: T-47D breast 94.6% | BT-549 breast 158% | MDA-MB-435 melanoma 57.7% | SW-620 colon 84.9% | MCF7 breast 98.6% | HCT-116 colon 53.2% | HCC-2998 colon 82.2% | KM12 colon 54.9% | MDA-MB-468 breast 99.1%

COc1ccc2c(c1)C(Sc1ccc(Cl)cc1)c1c(nc(N)c(C#N)c1N)O2 (centres undefined)
inactive: T-47D breast 55% | BT-549 breast 12.4% | MDA-MB-435 melanoma 75.8% | SW-620 colon 58.1% | MCF7 breast 26.7% | HCT-116 colon 48% | HCC-2998 colon 94.2% | KM12 colon 47% | MDA-MB-468 breast 77.9%

COc1cc(C=O)ccc1OC(=O)c1cc(-c2ccc(C)cc2)n(-c2ccc(S(C)(=O)=O)cc2)n1
inactive: T-47D breast 105% | BT-549 breast 126% | MDA-MB-435 melanoma 104% | SW-620 colon 124% | MCF7 breast 88.4% | HCT-116 colon 98.7% | HCC-2998 colon 118% | KM12 colon 104% | MDA-MB-468 breast 124%

O=c1c(-c2nc(-c3ccccc3)c(-c3ccccc3)[nH]2)coc2ccc(F)cc12
inactive: T-47D breast 22.1% | BT-549 breast 70.8% | MDA-MB-435 melanoma 65.4% | SW-620 colon 51% | MCF7 breast 25.9% | HCT-116 colon 39.4% | HCC-2998 colon 77.2% | KM12 colon 23.4% | MDA-MB-468 breast 16%

COc1ccc(-c2nc3ccccc3n2CC(=O)N=Nc2c(O)[nH]c3ccc(Br)cc23)cc1
inactive: T-47D breast 90.9% | BT-549 breast 53.3% | MDA-MB-435 melanoma 23.3% | SW-620 colon 83% | MCF7 breast 43.7% | HCT-116 colon 51.9% | HCC-2998 colon 108% | KM12 colon 71.1% | MDA-MB-468 breast 56.1%

COc1ccc2[nH]c(O)c(N=Nc3nc(-c4ccccc4)cs3)c2c1
inactive: BT-549 breast 50.2% | MDA-MB-435 melanoma 39.7% | SW-620 colon 37.4% | MCF7 breast 11.6% | HCC-2998 colon 58.6% | KM12 colon 46.7%
active: T-47D breast 0.04% | HCT-116 colon 1.24% | MDA-MB-468 breast -20.7%

Cc1cccc(-c2ccccc2Oc2ccc3nnc(Cl)n3n2)c1
inactive: T-47D breast 111% | BT-549 breast 99.8% | MDA-MB-435 melanoma 105% | SW-620 colon 101% | MCF7 breast 95% | HCT-116 colon 104% | HCC-2998 colon 105% | KM12 colon 106% | MDA-MB-468 breast 98.3%

Cc1[nH]nc2ccc3nc(-c4cn[nH]c4C(F)(F)F)c4c(c3c12)CCCC4
active: T-47D breast 3.05% | BT-549 breast -82.4% | SW-620 colon -31.1% | MCF7 breast 5.54% | HCT-116 colon -49% | HCC-2998 colon -16.6% | KM12 colon 9.09% | MDA-MB-468 breast -45.6%
inactive: MDA-MB-435 melanoma 21.6%

CC1=C(C(=O)OCc2ccccc2)C(c2cccc3ccccc23)n2c(nc3ccccc32)N1 (centres undefined)
inactive: T-47D breast 30.2% | BT-549 breast 25% | SW-620 colon 23.7% | MCF7 breast 12.7% | HCT-116 colon 17.7% | HCC-2998 colon 57% | KM12 colon 19.1%
active: MDA-MB-435 melanoma -45.5% | MDA-MB-468 breast -42.5%

CCOc1ccccc1[C@H]1C(C(=O)c2ccc(Cl)cc2)C2(N[C@@H]1c1ccccc1)C(=O)Nc1ccc(Br)cc12 (some centres undefined)
active: BT-549 breast -67.7% | MDA-MB-435 melanoma -59.3% | MCF7 breast -11.9% | HCT-116 colon -92.6% | HCC-2998 colon -22% | KM12 colon -9.26% | MDA-MB-468 breast -21.5%
inactive: T-47D breast 13.2% | SW-620 colon 15.8%

Cc1ccc(/C=C/C(=O)c2ccc(S(=O)(=O)NCCNc3nc(N(C)C)nc(N4CCOCC4)n3)cc2)cc1
inactive: T-47D breast 69.6% | BT-549 breast 97.3% | MDA-MB-435 melanoma 74.8% | SW-620 colon 29.1% | HCC-2998 colon 114% | KM12 colon 21.1% | MDA-MB-468 breast 67.3%
active: MCF7 breast 7.32% | HCT-116 colon -21.6%

Clc1ccccc1Nc1nnc(-c2c[nH]c3ccccc23)o1
inactive: T-47D breast 27.3% | BT-549 breast 25.1% | SW-620 colon 29% | MCF7 breast 14.9% | KM12 colon 15%
active: MDA-MB-435 melanoma -44.2% | HCT-116 colon 8.25% | HCC-2998 colon 6.55% | MDA-MB-468 breast -22.5%

C[C@@H]1[C@H]2C[C@@H](C[C@H]1NCc1nc3ccccc3n1C1CCCCCC1)C2(C)C
active: MDA-MB-468 breast 2.05%
inactive: T-47D breast 48% | BT-549 breast 72.8% | MDA-MB-435 melanoma 73.6% | SW-620 colon 49.6% | MCF7 breast 28.1% | HCT-116 colon 23.4% | HCC-2998 colon 37.6% | KM12 colon 68.6%

O=C(N/N=C/c1ccc(Br)o1)c1[nH]c2ccc(Br)cc2c1-c1ccccc1
inactive: T-47D breast 27.1%
active: BT-549 breast -27.8% | MDA-MB-435 melanoma -29.1% | SW-620 colon 6.96% | MCF7 breast 0.0933% | HCT-116 colon -13.3% | HCC-2998 colon -7.57% | KM12 colon -1.58% | MDA-MB-468 breast 5.25%

O=C(Nc1ccc(-c2ccc3c(c2)NC(=O)/C3=C\c2ccc[nH]2)cc1)Nc1cccc(Cl)c1
active: T-47D breast -1.23% | BT-549 breast -1.48% | MCF7 breast -9.34% | HCT-116 colon 2.08% | HCC-2998 colon -24.2% | KM12 colon -22.3% | MDA-MB-468 breast -55.5%
inactive: MDA-MB-435 melanoma 10.1% | SW-620 colon 13.9%
